Records with an inconclusive call do not appear. Where a call stands in place of a potency, no number is given. A number with no mark means an inactive call. Active and inactive are the calls of the source. The call rests on the fitted dose curve; in most records, active means well fitted inhibition curve with a large enough effect; inconclusive means small, poorly fitted or top-dose-only effect; inactive means flat fitted curve, though single readings scatter. Where a SMILES comes first, the peptide text is derived from it. [ ]: non-standard residue; d: D form. dPhe(4-Cl) = N[C@H](Cc1ccc(Cl)cc1)C(=O)O; d2Nal = N[C@H](Cc1ccc2ccccc2c1)C(=O)O; dCit = NC(=O)NCCC[C@@H](N)C(=O)O; d3Pal = N[C@H](Cc1cccnc1)C(=O)O

The target of the test is Calcium and integrin-binding protein 1 (Homo sapiens) (UniProt Q99828). Description: Primary qHTS for Identification of Calcium Integrin Binding Protein 1 (CIB1) Competitor (AID 1508620). Further: top concentration of the series differs between compounds. As to conditions: CIB1-GST / FITC-alphaIIb peptide fluorescence polarization; series mostly up to 114 µM. The gist of the method: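 Fluorescence polarization competition: GST-tagged CIB1 (1 uM final) preincubated with compound 15 min at room temperature, then FITC-labelled alphaIIb peptide (100 nM final) added. After 15 min at room temperature, polarization read at Ex 480/Em 540.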
Chain of Calcium and integrin-binding protein 1 (Homo sapiens) (Q99828 whole entry, looked up): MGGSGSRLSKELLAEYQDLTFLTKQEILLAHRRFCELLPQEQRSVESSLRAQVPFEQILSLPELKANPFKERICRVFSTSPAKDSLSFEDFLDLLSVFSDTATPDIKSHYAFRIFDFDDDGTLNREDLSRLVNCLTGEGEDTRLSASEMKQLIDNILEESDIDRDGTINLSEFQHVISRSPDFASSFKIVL
For orientation: In qHTS, concentration-response curves come from the screen itself.
Take `C/C1=C\CC[C@H](C)CCO[C@@H]2O[C@H](CO[C@@H]3OC[C@](O)(COC1=O)[C@H]3O)[C@@H](O)[C@H](O)[C@H]2O`: the Potency entry is “inactive”. In the case of `CC(C)C(C#N)O[C@@H]1O[C@H](CO[C@@H]2O[C@@H](C)[C@H](O)[C@@H](O)[C@H]2O)[C@@H](O)[C@H](O)[C@H]1O` (stereo not given in full), the Potency result is “inactive”. On the same count and under the same terms, the result for `C/C=C1\[C@H](OC2OC(COC3OC(CO)C(O)C(O)C3O)C(O)C(O)C2O)OC=C(C(=O)OC)[C@H]1CC(=O)OCCc1ccc(O)cc1` (stereo not given in full) reads “inactive”. Same read-out and setting: to `C=CC1C(OC2OC(CO)C(O)C(O)C2O)OC=C(C(=O)OC)C1CC1CC(=O)CC(CCc2ccc(O)cc2)O1` (stereo not given) belongs “inactive”; to `CC(C)C[C@H](CC(=O)NO)C(=O)N[C@@H](Cc1ccc2ccccc2c1)C(=O)N[C@@H](C)C(=O)NCCN`, “inactive”; to `CC(C)O[C@@H]1O[C@H](CO)[C@@H](O)[C@H](O)[C@H]1O`, “inactive”.

Consider `Cc1cc(C(=O)N2Cc3cnn(C)c3Nc3ccccc32)ccc1CNC(=O)N1CCC[C@H]1C(=S)N1CCCN(C)CC1`, for which the Potency entry is “inactive”.

As for `COC(=O)C(C)C1CCC2(C)C(=O)C=CC(C)(O)C2C1O` (stereo not given), the Potency entry was “inactive”. On the same count and under the same terms, the result for `c1cn2cc(-c3ccc4cn[nH]c4c3)nc(Nc3ccc(N4CCOCC4)cc3)c2n1` reads “inactive”; that for `Nc1nc2c(c(N3CCNCC3)n1)CCC1=C2[C@@H]2CCCC[C@@H]2O1`, “inactive”. For the compound `CC(C)NCC(C(=O)N1CCN(c2ncnc3c2C(C)CC3O)CC1)c1ccc(Cl)cc1` (stereo not given), the Potency result was “inactive”. Turning to `C=C1[C@H](OC(C)=O)[C@H]2[C@@H](OC(C)=O)[C@](C)(OC(C)=O)C[C@]2(OC(C)=O)C(=O)[C@H](C)/C=C/C(C)(C)C(=O)[C@H](OC(=O)C(C)CC)[C@H]1OC(C)=O` (stereo not given in full), the Potency entry was “inactive”.

`CC1=CCC2C(C)(C)CCC[C@]2(C)[C@@]12CC[C@](C)(CC(=O)O)O2` (stereo not given in full): the Potency entry was “inactive”.

In the case of `Cc1cnc(NC(=O)Nc2cc(Br)c(C)cc2OCC2CNCCO2)cn1` (stereo not given), the Potency result was “inactive”. Same read-out and setting: to `O=C1CSc2ccccc2N1Cc1cccc(C(F)(F)F)c1` belongs “inactive”; to `CCCOc1ccc(-c2nc(OC)c3ccccc3n2)cc1`, “inactive”; to `CC(C)=CCC(O)/C(C)=C/CO[C@@H]1O[C@H](CO)[C@@H](O)[C@H](O)[C@H]1O` (stereo not given in full), “inactive”.

Consider `COc1cc2c(cc1O)[C@H](c1ccc(O[C@@H]3O[C@H](CO)[C@@H](O)[C@H](O)[C@H]3O)c(OC)c1)[C@@H](CO)[C@](O)(CO)C2`, for which the Potency entry is “inactive”.

Turning to `CC1(C)CC[C@@]2(C(=O)O[C@@H]3O[C@H](CO)[C@@H](O)[C@H](O)[C@H]3O)C(C1)C1=CCC3[C@@]4(C)CC[C@@H](O[C@@H]5O[C@H](C(=O)O)[C@@H](O[C@@H]6OC[C@@H](O)[C@H](O)[C@H]6O)[C@H](O[C@@H]6OC[C@](O)(CO)[C@H]6O)[C@H]5O)C(C)(C)C4CC[C@@]3(C)[C@]1(C)C[C@H]2O` (stereo not given in full), the Potency entry is “inactive”. Still for that read-out and setting: to `CC(C)=CCC[C@](C)(O)[C@H]1CC[C@]2(C)[C@@H]1[C@H](O)CC1[C@@]3(C)CC[C@H](O)C(C)(C)C3[C@@H](O[C@@H]3O[C@H](CO)[C@@H](O)[C@H](O)[C@H]3O[C@@H]3OC[C@@H](O)[C@H](O)[C@H]3O)C[C@]12C` (stereo not given in full) belongs “inactive”; to `O=C(CCCCN1CCOCC1)Nc1ccc(-c2cccnc2)cc1`, “inactive”.

As to `CC1CCC2(CO)C(C(=O)O)=CCCC2C1(C)CCc1ccoc1` (stereo not given), the Potency result is “inactive”. On to `C=C(C)C(=O)O[C@H]1CC2=CC(C/C(C)=C\[C@H]3OC(=O)C(=C)[C@H]13)OC2=O` (stereo not given in full), for which the Potency entry was “inactive”. Still for that read-out and setting: the result for `Cc1ccc(C(=O)Nc2noc3ccccc23)cc1` reads “inactive”; that for `Fc1ccc2nc(CCC#Cc3ccccn3)cn2c1`, “inactive”; that for `CC(=O)N[C@H](Cc1ccc2ccccc2c1)C(=O)N[C@H](Cc1ccc(Cl)cc1)C(=O)N[C@H](Cc1cccnc1)C(=O)N[C@@H](CO)C(=O)N[C@@H](Cc1ccc(O)cc1)C(=O)N[C@H](CCCNC(N)=O)C(=O)N[C@@H](CC(C)C)C(=O)N[C@@H](CCCN=C(N)N)C(=O)N1CCC[C@H]1C(=O)N[C@H](C)C(N)=O` (Ac-[d2Nal][dPhe(4-Cl)][d3Pal]SY[dCit]LRP[dA]-NH2), “inactive”.

As for `CC(NC(=O)CCc1nc2ccccc2c(=O)[nH]1)c1ccccc1` (stereo not given), the Potency entry was “inactive”. With `CO[C@H]1/C=C/[C@@](C)(O)/C=C/C(=O)O[C@H](C)[C@@H](C)CC/C=C/1C`, the Potency result was “inactive”. As for `COc1ccc(CCO[C@@H]2CCCC[C@H]2N2CC[C@@H](O)C2)cc1OC`, the Potency result was “inactive”.

For the compound `CC1OC(OC2C(OC3C(O[C@H]4CC[C@@]5(C)C(CC[C@]6(C)C5C(=O)C=C5C7CC(C)(C)CC(O)[C@]7(C)CC[C@]56C)C4(C)C)OC(C(=O)O)C(O)C3O)OCC(O)C2O)C(O)C(O)C1O` (stereo not given in full), the Potency entry was “inactive”. Consider `CC1(C)CC[C@]2(C(=O)O[C@@H]3O[C@H](CO[C@@H]4O[C@H](CO)[C@@H](O)[C@H](O)[C@H]4O[C@@H]4O[C@H](CO)[C@H](O)[C@H](O)[C@H]4O)[C@@H](O)[C@H](O[C@@H]4O[C@H](CO)[C@@H](O)[C@H](O)[C@H]4O)[C@H]3O)CC[C@]3(C)C(=CCC4[C@@]5(C)CC[C@H](O[C@@H]6OC[C@@H](O)[C@H](O)[C@H]6O)[C@@](C)(C(=O)O)C5CC[C@]43C)[C@@H]2C1` (stereo not given in full), for which the activity change, negative = inhibition was 0.475% [at 12.4 µM]. `Nc1nc2c(ncn2[C@@H]2O[C@@H]3COP(=O)(O)O[C@H]3[C@H]2O)c(=O)[nH]1`: the Potency result was “inactive”. On the same count and under the same terms, the result for `COc1cc(O)cc(/C=C/c2ccc(O[C@@H]3O[C@H](CO)[C@@H](O)[C@H](O)[C@H]3O)cc2)c1` reads “inactive”; that for `C=C(C(=O)O)[C@H]1C[C@]2(C)[C@@H](O)CC[C@]23O[C@H]1C[C@@H]3C`, “inactive”. `CC(=O)c1ccc2c(c1)C(O)C(C(C)(C)O)O2` (stereo not given): the Potency result was “inactive”. Take `C[C@@H]1O[C@@H](O[C@H]2[C@H](OC(=O)[C@]34CCC(C)(C)C[C@H]3C3=CCC5[C@@]6(C)C[C@H](O)[C@H](O[C@@H]7O[C@H](CO)[C@@H](O)[C@H](O)[C@H]7O)[C@@](C)(CO)C6[C@H](O)C[C@@]5(C)[C@]3(C)CC4)OC[C@H](O)[C@@H]2O)[C@H](O)[C@H](O)[C@H]1O[C@@H]1OC[C@@H](O)[C@H](O[C@@H]2OC[C@](O)(CO)[C@H]2O)[C@H]1O` (stereo not given in full): the activity change, negative = inhibition was 3.34% [at 12.4 µM].

As to `Cc1cc(Nc2nc(NC(C)c3ncc(F)cn3)ncc2Cl)n[nH]1` (stereo not given), the Potency result was “inactive”. On the same count and under the same terms, to `CC1C(=O)CC2C3CCC(C(=O)O)C12CC3(C)CO` (stereo not given) belongs “inactive”. As for `C[C@@H]1[C@H]2[C@H](O[C@@H]3O[C@H](CO)[C@@H](O)[C@H](O)[C@H]3O)OC=C(C(=O)O)[C@H]2C[C@@H]1O`, the Potency result was “inactive”. Turning to `COc1ncc2cc(C(=O)Nc3cc(C(=O)NCc4cccc(Cl)c4)ccc3Cl)c(=O)[nH]c2n1`, the Potency result was “inactive”.

The values are drawn from PubChem BioAssay (NCATS).
